# Data taken from the supplement of paper PMC10849652.
# About 8,800 targets were measured; listed, in parts, are those with a hit and a random draw of the rest. About 0.5% of all pairs of compound and target were hits. Values without a mark were called inactive.
# Columns and labels:
# Assay in all cases: log2 fold change, soluble protein after heating vs DMSO (PISA); higher = thermal stabilisation; K562 lysate, 10 uM; active = over 0.2 and 3.5 SD of the protein, either way, in both replicates (recomputed)
# vemurafenib = compound: CCCS(=O)(=O)Nc1ccc(F)c(C(=O)c2c[nH]c3ncc(-c4ccc(Cl)cc4)cc23)c1F [vemurafenib]
# Procedure, shortened: (§1)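 Log-two fold change in thermal stability relative to solvent controls is reported from duplicates. For each sample, crude K562 extract from dounce-homogenised pellets in PBS pH 7.4 with 1 mM MgCl2, at 1 mg/mL protein, was treated with 10 μM compound for 30 min. Aliquots heated for 3 min across 48°C-58°C were pooled, brought to 0.5% NP-40 at 4°C and cleared at 21,000xg for 90 min. The supernatant was quantified by TMTpro 16plex LC-MS/MS with channel sums equalised.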
# [1] = compound: CCCS(=O)(=O)Nc1ccc(F)c(C(=O)c2c[nH]c3ncc(Cl)cc23)c1F
# Procedure, shortened: as §1
# barasertib = compound: CCN(CCCOc1ccc2c(Nc3cc(CC(=O)Nc4cccc(F)c4)[nH]n3)ncnc2c1)CCOP(=O)(O)O [barasertib]
# Procedure, shortened: as §1
# [2] = compound: CC[C@@H]1C(=O)N(C)c2cnc(Nc3ccc(C(=O)NC4CCN(C)CC4)cc3OC)nc2N1C1CCCC1
# Procedure, shortened: as §1
# volasertib = compound: CC[C@@H]1C(=O)N(C)c2cnc(Nc3ccc(C(=O)N[C@H]4CC[C@H](N5CCN(CC6CC6)CC5)CC4)cc3OC)nc2N1C(C)C [volasertib]
# Procedure, shortened: as §1
# [3] = compound: CCn1c(C(=O)N(C2CC2)C2CC2)cc2c3c(ncn3C)c(Nc3cc(C)n(C)n3)nc21
# Procedure, shortened: as §1
# [4] = compound: CCn1cc(-c2ccnc3[nH]c(-c4cccc(CN(C)C)c4)cc23)c(-c2ccc(NC(=O)N(C)C)cc2)n1
# Procedure, shortened: as §1
# [5] = compound: CN1CCC(CNc2ccc3ncc(-c4cccc(OC(F)(F)F)c4)n3n2)CC1
# Procedure, shortened: as §1
# saracatinib = compound: CN1CCN(CCOc2cc(OC3CCOCC3)c3c(Nc4c(Cl)ccc5c4OCO5)ncnc3c2)CC1 [saracatinib]
# Procedure, shortened: as §1
# sotrastaurin = compound: CN1CCN(c2nc(C3=C(c4c[nH]c5ccccc45)C(=O)NC3=O)c3ccccc3n2)CC1 [sotrastaurin]
# Procedure, shortened: as §1
# alvocidib = compound: CN1CC[C@H](c2c(O)cc(O)c3c(=O)cc(-c4ccccc4Cl)oc23)[C@H](O)C1 [alvocidib]
# Procedure, shortened: as §1
# Tubastatin A = compound: CN1CCc2c(c3ccccc3n2Cc2ccc(C(=O)NO)cc2)C1 [Tubastatin A]
# Procedure, shortened: as §1
# [6] = compound: CNC(=O)C1=CC=CC=C1NC2=NC(=NC=C2Cl)NC3=C(C=C(C=C3)N4CCOCC4)OC
# Procedure, shortened: as §1
# defactinib = compound: CNC(=O)c1ccc(Nc2ncc(C(F)(F)F)c(NCc3nccnc3N(C)S(C)(=O)=O)n2)cc1 [defactinib]
# Procedure, shortened: as §1
# [7] = compound: CNc1nc(-c2ccc3c(N)n[nH]c3c2)cc(N2C[C@@H](C(=O)NC3CCCCC3)CC[C@H]2C)n1
# Procedure, shortened: as §1
# encorafenib = compound: COC(=O)N[C@@H](C)CNc1nccc(-c2cn(C(C)C)nc2-c2cc(Cl)cc(NS(C)(=O)=O)c2F)n1 [encorafenib]
# Procedure, shortened: as §1
# [8] = compound: COC(=O)[C@H](CCSC)NC(=O)C1=C(C=C(C=C1)NC[C@H](CS)N)C2=CC=CC=C2
# Procedure, shortened: as §1
# alisertib = compound: COc1cc(Nc2ncc3c(n2)-c2ccc(Cl)cc2C(c2c(F)cccc2OC)=NC3)ccc1C(=O)O [alisertib]
# Procedure, shortened: as §1
# [9] = compound: COc1cc2nc(-c3cc(F)ccc3O)nc(N[C@@H]3CNC[C@H]3C(C)(C)O)c2cc1OC
# Procedure, shortened: as §1
# gefitinib = compound: COc1cc2ncnc(Nc3ccc(F)c(Cl)c3)c2cc1OCCCN1CCOCC1 [gefitinib]
# Procedure, shortened: as §1
# UniProt A6NDN3, sequence (A6NDN3 whole entry, looked up): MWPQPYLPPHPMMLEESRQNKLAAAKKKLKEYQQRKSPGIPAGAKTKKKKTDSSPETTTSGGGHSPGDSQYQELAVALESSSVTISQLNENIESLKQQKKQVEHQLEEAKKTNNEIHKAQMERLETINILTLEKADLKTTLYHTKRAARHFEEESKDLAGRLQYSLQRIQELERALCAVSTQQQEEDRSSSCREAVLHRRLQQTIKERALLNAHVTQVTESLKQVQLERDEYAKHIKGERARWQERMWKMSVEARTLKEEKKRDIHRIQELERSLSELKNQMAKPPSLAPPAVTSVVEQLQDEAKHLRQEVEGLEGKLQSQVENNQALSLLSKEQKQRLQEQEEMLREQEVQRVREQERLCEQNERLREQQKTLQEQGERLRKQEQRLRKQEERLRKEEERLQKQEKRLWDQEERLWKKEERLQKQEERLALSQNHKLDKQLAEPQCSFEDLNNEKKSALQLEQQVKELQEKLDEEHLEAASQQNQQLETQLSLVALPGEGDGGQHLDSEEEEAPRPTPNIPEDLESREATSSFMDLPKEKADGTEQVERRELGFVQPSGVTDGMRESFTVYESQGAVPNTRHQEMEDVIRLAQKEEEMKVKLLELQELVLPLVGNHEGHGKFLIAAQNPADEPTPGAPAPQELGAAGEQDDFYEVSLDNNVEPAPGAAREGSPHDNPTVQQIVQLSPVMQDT
# UniProt O94927, sequence (O94927 whole entry, looked up): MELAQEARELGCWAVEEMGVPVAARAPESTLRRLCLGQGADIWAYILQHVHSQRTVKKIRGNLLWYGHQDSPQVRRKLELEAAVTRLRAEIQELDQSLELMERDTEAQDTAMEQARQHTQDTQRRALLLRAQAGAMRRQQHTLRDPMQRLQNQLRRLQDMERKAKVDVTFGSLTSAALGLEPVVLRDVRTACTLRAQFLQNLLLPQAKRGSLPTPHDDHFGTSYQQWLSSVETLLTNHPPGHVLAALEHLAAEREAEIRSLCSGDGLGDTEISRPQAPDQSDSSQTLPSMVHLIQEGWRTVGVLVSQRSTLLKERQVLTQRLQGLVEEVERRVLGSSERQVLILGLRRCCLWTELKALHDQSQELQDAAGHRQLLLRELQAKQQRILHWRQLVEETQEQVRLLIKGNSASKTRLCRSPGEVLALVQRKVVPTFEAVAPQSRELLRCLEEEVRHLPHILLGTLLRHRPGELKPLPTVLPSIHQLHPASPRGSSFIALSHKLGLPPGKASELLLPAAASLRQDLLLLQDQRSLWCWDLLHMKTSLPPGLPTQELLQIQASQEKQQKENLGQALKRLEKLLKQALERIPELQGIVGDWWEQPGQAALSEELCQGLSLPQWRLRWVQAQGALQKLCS
# UniProt Q13547, sequence (Q13547 whole entry, looked up): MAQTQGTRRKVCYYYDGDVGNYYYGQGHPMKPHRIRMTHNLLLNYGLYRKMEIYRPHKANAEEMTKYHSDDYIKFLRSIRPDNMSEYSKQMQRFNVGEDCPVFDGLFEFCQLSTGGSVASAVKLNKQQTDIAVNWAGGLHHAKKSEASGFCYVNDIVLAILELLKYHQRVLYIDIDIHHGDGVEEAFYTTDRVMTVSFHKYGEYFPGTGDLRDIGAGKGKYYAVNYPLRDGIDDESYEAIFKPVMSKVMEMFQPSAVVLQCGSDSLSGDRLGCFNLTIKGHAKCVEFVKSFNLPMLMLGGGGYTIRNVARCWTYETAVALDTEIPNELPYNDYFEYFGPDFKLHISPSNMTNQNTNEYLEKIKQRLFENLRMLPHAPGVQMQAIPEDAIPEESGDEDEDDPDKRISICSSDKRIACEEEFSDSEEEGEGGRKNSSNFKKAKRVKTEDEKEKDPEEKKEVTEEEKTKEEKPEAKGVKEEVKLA
# UniProt Q16836, sequence (Q16836 whole entry, looked up): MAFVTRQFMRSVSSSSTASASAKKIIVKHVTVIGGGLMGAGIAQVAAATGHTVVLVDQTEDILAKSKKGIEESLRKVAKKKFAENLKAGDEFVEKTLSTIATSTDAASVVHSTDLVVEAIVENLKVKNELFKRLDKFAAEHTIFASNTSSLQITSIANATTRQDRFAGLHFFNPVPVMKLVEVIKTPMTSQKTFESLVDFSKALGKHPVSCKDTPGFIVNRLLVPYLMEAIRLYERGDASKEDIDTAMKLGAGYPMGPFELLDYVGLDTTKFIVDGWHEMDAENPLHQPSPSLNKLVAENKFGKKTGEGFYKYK
# UniProt Q58FG1, sequence (Q58FG1 whole entry, looked up): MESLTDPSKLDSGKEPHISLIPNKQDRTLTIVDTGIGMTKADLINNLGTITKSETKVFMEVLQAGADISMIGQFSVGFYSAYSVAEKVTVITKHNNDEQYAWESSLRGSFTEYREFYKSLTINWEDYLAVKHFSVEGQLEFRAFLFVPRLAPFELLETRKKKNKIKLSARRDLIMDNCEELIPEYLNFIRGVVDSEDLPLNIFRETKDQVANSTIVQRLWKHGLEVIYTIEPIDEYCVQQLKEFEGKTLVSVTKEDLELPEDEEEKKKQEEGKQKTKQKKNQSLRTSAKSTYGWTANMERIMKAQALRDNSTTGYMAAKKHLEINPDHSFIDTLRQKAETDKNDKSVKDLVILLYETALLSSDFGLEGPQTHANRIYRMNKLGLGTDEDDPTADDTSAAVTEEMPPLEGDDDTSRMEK
# UniProt Q6DN03, sequence (Q6DN03 whole entry, looked up): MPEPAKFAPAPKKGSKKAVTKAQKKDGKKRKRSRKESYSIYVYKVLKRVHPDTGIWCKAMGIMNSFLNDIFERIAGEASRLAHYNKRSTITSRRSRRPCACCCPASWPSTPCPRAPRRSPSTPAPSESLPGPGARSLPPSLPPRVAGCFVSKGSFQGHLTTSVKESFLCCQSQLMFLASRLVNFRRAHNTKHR
# UniProt Q27J81, sequence (Q27J81 whole entry, looked up): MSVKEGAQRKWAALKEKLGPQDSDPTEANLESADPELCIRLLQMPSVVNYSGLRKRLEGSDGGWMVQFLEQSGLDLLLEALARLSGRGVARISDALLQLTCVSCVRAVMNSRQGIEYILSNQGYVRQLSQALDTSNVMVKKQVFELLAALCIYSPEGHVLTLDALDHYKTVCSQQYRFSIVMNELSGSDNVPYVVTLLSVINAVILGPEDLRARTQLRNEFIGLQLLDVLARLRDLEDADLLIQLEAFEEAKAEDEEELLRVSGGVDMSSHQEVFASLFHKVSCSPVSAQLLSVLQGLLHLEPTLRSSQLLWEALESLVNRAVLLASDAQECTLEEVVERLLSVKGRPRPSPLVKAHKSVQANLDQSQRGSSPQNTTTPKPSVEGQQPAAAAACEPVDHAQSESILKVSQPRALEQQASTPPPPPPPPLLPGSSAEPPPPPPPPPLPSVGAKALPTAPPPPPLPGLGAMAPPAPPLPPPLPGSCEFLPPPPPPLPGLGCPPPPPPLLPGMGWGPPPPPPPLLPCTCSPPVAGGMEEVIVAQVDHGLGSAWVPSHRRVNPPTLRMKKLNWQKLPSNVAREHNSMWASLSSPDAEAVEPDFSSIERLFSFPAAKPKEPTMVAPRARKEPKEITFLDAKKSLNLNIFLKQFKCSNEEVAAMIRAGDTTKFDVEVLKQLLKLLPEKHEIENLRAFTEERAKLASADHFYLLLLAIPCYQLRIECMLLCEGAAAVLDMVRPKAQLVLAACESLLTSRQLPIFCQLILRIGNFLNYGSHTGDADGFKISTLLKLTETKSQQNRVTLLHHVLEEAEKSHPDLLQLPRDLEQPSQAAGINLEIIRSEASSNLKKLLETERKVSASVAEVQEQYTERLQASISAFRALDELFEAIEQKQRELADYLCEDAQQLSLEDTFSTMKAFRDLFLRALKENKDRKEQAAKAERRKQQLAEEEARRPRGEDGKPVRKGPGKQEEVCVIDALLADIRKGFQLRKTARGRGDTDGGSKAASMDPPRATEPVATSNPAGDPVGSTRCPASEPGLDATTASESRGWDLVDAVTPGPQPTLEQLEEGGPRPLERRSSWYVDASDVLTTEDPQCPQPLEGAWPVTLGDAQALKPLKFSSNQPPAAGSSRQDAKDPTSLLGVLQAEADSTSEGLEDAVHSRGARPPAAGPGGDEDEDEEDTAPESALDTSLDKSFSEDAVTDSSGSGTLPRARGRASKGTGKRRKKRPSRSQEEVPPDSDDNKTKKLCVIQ
# UniProt P20839, sequence (P20839 whole entry, looked up): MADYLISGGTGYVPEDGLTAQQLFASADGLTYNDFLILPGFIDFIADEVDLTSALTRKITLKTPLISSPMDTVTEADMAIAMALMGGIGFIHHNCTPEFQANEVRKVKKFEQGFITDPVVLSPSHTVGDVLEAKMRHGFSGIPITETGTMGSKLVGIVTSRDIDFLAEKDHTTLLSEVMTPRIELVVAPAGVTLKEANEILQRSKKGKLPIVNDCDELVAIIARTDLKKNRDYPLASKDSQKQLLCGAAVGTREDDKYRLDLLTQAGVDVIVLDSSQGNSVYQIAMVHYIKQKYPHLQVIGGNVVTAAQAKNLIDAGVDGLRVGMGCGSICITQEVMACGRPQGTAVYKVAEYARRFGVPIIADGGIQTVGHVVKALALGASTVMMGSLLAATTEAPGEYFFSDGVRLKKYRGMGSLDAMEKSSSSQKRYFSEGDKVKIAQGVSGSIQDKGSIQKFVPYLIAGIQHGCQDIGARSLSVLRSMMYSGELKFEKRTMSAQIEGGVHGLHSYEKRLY
# UniProt Q7Z5Y7, sequence (Q7Z5Y7 whole entry, looked up): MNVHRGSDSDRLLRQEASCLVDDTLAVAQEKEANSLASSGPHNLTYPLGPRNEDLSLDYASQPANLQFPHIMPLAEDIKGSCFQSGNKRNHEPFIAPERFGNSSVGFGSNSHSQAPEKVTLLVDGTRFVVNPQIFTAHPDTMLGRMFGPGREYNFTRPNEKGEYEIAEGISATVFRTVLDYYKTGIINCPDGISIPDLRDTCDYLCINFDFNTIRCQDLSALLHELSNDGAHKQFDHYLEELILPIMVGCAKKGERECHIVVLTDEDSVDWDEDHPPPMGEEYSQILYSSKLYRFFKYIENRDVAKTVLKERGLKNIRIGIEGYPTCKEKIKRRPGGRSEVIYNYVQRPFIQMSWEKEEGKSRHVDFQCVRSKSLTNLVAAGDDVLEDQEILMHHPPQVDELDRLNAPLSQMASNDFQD
Target,log2 fold change (vemurafenib),log2 fold change [1],log2 fold change (barasertib),log2 fold change [2],log2 fold change (volasertib),log2 fold change [3],log2 fold change [4],log2 fold change [5],log2 fold change (saracatinib),log2 fold change (sotrastaurin),log2 fold change (alvocidib),log2 fold change (Tubastatin A),log2 fold change [6],log2 fold change (defactinib),log2 fold change [7],log2 fold change (encorafenib),log2 fold change [8],log2 fold change (alisertib),log2 fold change [9],log2 fold change (gefitinib)
HDAC1 (UniProt Q13547),0.01,0.022,-0.001,-0.004,-0.019,0.03,-0.036,-0.001,0.014,-0.011,0.003,-0.027,-0.015,0.014,-0.012,0.006,0.04,0.017,-0.031,0.004
HIST2H2AA3 (UniProt Q6FI13),-0.078,0.028,-0.012,-0.007,-0.006,0.012,0.694 (active),-0.217,-0.034,-0.116,0.202,0.092,-0.002,-0.032,0.277,-0.027,0.086,-0.097,-0.027,-0.086
HIST2H2BC (UniProt Q6DN03),-0.261,0.026,-0.029,-0.05,0.013,0.033,0.291 (active),-0.024,0,-0.01,0.024,0.004,0.019,-0.148,-0.003,0.092,0.143,0.005,0.008,-0.12
INTS10 (UniProt Q9NVR2),-0.008,-0.183,0.061,-0.129,-0.088,-0.021,0.14,-0.054,0.052,0.023,-0.009,-0.143,-0.033,0.016,-0.045,-0.017,0.043,-0.093,-0.097,0.049
GOLPH3 (UniProt Q9H4A6),-0.007,0.015,0.036,-0.016,-0.041,0.018,-0.029,-0.103,0.021,-0.053,0.001,-0.123,0.075,0.015,-0.1,0.051,-0.6 (active),-0.018,-0.024,-0.011
IMPDH1 isoform 6 (UniProt P20839),-0.006,-0.015,-0.01,0.003,-0.002,-0.006,-0.128,0.021,0.003,-0.024,-0.009,-0.226 (active),0.002,-0.002,0.018,-0.001,-0.478 (active),0.004,-0.002,0.005
KCTD20 (UniProt Q7Z5Y7),0.17,0.02,0.052,0.046,0.007,-0.055,0.018,-0.037,0.048,0.025,0.05,-0.174,0.01,-0.041,-0.025,-0.165,-0.058,-0.089,-0.095,0.035
GOLGA6B (UniProt A6NDN3),0.015,-0.003,0.2,0.149,-0.006,0.078,-0.086,0.102,0.101,-0.004,-0.019,-0.054,-0.002,0.018,-0.086,-0.048,-0.053,-0.074,0.043,0.065
INF2 (UniProt Q27J81),0,-0.059,0.104,-0.07,-0.052,-0.01,-0.064,-0.045,0.036,0.019,-0.027,-0.062,0.022,0.117,-0.104,-0.068,0.083,-0.008,-0.01,-0.009
GLUD2 (UniProt P49448),0.177,-0.042,-0.069,0.02,-0.145,-0.031,-0.024,0.046,0.007,-0.039,-0.029,0.12,0.053,0.061,0.02,0.066,0.115,-0.06,-0.021,0.036
HERC2 (UniProt O95714),0.034,0.004,0.038,-0.038,-0.01,0.039,0.032,-0.021,0.037,0.047,-0.075,-0.316 (active),-0.109,-0.085,-0.077,0.027,0.111,-0.007,0.005,0.004
INPP4A (UniProt Q96PE3),-0.03,0.011,0.382 (active),-0.017,-0.034,0.031,0.021,0.015,-0.025,-0.008,-0.032,-0.051,0.033,0.046,0.009,0.01,-0.019,-0.026,0.01,-0.033
HADH isoform 2 (UniProt Q16836),-0.032,-0.022,-0.049,0.002,0.004,0.009,0.066,-0.054,-0.096,0.004,0.048,0.003,-0.024,0.061,0.09,-0.048,0.03,0.021,-0.002,0.042
HSP90AA4P (UniProt Q58FG1),-0.002,0,0.377,0.006,0.005,-0.076,0.26,0.041,-0.03,0.033,-0.228,0.052,-0.081,-0.213,-0.046,-0.022,0.123,-0.012,0.068,0.042
HNRNPD isoform 3 (UniProt Q14103),0.024,-0.028,-0.033,0.128,0.014,0.077,-0.077,-0.023,0.048,-0.066,0.017,0.008,0.004,0.117,0.146,0.036,0.016,0.024,0.001,0.113
HAUS5 (UniProt O94927),0.004,0.048,-0.02,-0.038,-0.016,0.026,0.01,-0.087,-0.008,0.03,0.062,-0.146,0.007,0.026,0.015,-0.006,0.092,-0.01,0.006,-0.007
